Results reported in PubChem BioAssay (NCATS).
Results filed as inconclusive are left out. Values without a mark were called inactive. Calls of active or inactive are those of the source. Calls follow the shape of the dose curve; as a rule, active = well fitted inhibition curve with a large enough effect in the repeat runs; inconclusive = weak or mixed curves; inactive = no such curve, though single readings can be large or run the other way.

target: Cytochrome P450 2C9 (Homo sapiens) (UniProt P11712); experiment: Cytochrome P450 family 2 subfamily C member 9 (CYP2C9) small molecule antagonists: luciferase biochemical (cell-free) qHTS assay (AID 1645842); settings: P450-Glo CYP2C9 enzyme assay, luciferin luminescence; series mostly up to 57.4 µM; activity change, negative = inhibition: at the top concentration; also: nearly all actives have a fitted effect of over 55% in size
Procedure, shortened: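 Luminescence, after 20 min with luciferin detection reagent, reflected CYP2C9 turnover during a 1 h NADPH-driven reaction at 37C. Enzyme-substrate mix contained 0.4% bovine serum albumin and was preincubated with compound 10 min at room temperature.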
% is scaled to controls: 0 for no effect and ±100 for the full control effect; potency is read from the fitted curve at half-maximal effect.

Sequence of Cytochrome P450 2C9 (Homo sapiens) (P11712 whole entry, looked up): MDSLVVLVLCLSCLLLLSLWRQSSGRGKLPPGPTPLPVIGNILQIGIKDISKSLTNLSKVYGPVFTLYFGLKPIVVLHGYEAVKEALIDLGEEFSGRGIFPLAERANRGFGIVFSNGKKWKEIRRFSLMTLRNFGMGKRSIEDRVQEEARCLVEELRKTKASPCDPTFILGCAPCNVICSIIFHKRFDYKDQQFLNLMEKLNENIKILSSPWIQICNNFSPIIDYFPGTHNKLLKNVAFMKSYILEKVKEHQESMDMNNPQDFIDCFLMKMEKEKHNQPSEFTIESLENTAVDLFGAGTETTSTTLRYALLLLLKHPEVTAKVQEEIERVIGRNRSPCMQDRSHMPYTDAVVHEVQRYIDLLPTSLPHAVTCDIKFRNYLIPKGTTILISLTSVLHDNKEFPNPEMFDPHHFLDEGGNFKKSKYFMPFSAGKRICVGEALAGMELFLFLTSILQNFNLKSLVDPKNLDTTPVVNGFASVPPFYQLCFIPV

| Structure (SMILES) | activity change, negative = inhibition [%] | Potency |
| --- | --- | --- |
| Cc1cccc(NC(=O)Cn2c(=O)n(Cc3ccc(C(=O)NCc4ccc5c(c4)OCO5)cc3)c(=O)c3ccccc32)c1 | 4.29 |  |
| Cc1cc(C)c(Cn2c3ccccc3c3cnn(CC(=O)NCc4ccccn4)c(=O)c32)c(C)c1 |  | 10700 nM (active) |
| COc1cccc(CNC(=O)C2CCCN(c3nn4cc(-c5ccc(C)cc5)nc4s3)C2)c1 (configuration not stated) |  | 2390 nM (active) |
| COc1ccc(Cn2ccnc2SCC(=O)Nc2nc3ccccc3s2)cc1 |  | 2390 nM (active) |
| Cc1cccc2nc(-c3ccccn3)c(Nc3ccccc3)n12 |  | 1200 nM (active) |
| Cc1ccnc(NC(c2cc(C)ccc2O)c2ccc3cccnc3c2O)c1 (configuration not stated) |  | 23900 nM (active) |
| Cc1ccc(OCC(=O)Nc2cccc(OCc3cc(=O)n4cccc(C)c4n3)c2)cc1C |  | 756 nM (active) |
| CCOC(=O)c1nnc(NC(=O)C2=C(C)NC(Nc3nc4ccccc4o3)=NC2c2ccccc2Cl)s1 (configuration not stated) |  | 16900 nM (active) |
| NC(=O)C[C@H](N)C(=O)O | 1.03 |  |
| Cc1ccc2ccc(C(Nc3ccccn3)c3ccccc3)c(O)c2n1 (configuration not stated) |  | 2680 nM (active) |
| COc1cc(C(=O)NC(c2ccc(Cl)cc2)c2cc(Cl)c3cccnc3c2O)cc(OC)c1OC (configuration not stated) |  | 10700 nM (active) |
| C=CC1=C(C(=O)O)N2C(=O)[C@@H](NC(=O)/C(=N\OCC(=O)O)c3csc(N)n3)[C@H]2SC1 | -18.7 |  |
| COc1ccc(Cl)cc1NC(=O)CN1C(=O)CSc2ccc(S(=O)(=O)N3CCCC3)cc21 |  | 756 nM (active) |
| Oc1c(C(Nc2ccccn2)c2ccccc2F)ccc2cccnc12 (configuration not stated) |  | 19000 nM (active) |
| CN[C@@H](C)C(=O)N[C@H](C(=O)N1CCC[C@H]1c1nc(C(=O)c2ccc(F)cc2)cs1)C1CCCCC1 | 0.557 |  |
| O=C(O)[C@@H]1CCCN1 | 7.7 |  |

| Structure (SMILES) | activity change, negative = inhibition [%] | Potency |
| --- | --- | --- |
| Cc1cc2c(F)c(Oc3ncnn4cc(OC[C@@H](C)OC(=O)[C@H](C)N)c(C)c34)ccc2[nH]1 |  | 2390 nM (active) |
| Cc1ncc(Cl)cc1NCc1ccc(C(=O)N[C@@H](CC2CCCC2)C(=O)NC2CC2)s1 |  | 8490 nM (active) |
| COC(=O)Cc1cccc(NC(=O)C2=C(C)NC(Nc3nc4ccccc4o3)=NC2c2ccccc2Cl)c1 (configuration not stated) |  | 9520 nM (active) |
| COC(=O)c1cc(S(C)(=O)=O)ccc1OC | 54.8 |  |
| COc1ccc(OC)c(/C=C(\C#N)c2nc3ccccc3c(=O)[nH]2)c1 |  | 1510 nM (active) |
| CC[C@H]1OC(=O)[C@H](C)[C@@H](O[C@H]2C[C@@](C)(OC)[C@@H](O)[C@H](C)O2)[C@H](C)[C@@H](O[C@@H]2O[C@H](C)C[C@H](N(C)C)[C@H]2O)[C@](C)(OC)C[C@@H](C)C(=O)[C@H](C)[C@@H](O)[C@]1(C)O | 7.27 |  |
| C[C@@H]1C[C@H]2[C@@H]3C[C@H](F)C4=CC(=O)C=C[C@]4(C)[C@@]3(F)[C@@H](O)C[C@]2(C)[C@@]1(O)C(=O)COC(=O)C(C)(C)C |  | 9520 nM (active) |
| CCOc1ccc(CCNC(=O)CCCn2nc(C)c3sc4ccccc4c3c2=O)cc1OCC |  | 2680 nM (active) |
| COc1ccc(OCC(=O)Nc2cc(-c3nc4ccccc4s3)ccc2C)cc1 |  | 379 nM (active) |
| CCCCCCCCCCCCCCCCNc1ccc(C(=O)O)cc1 | -3.16 |  |
| Oc1ccc(C2(c3ccccc3F)CCC(F)(F)CC2)cc1 |  | 2130 nM (active) |
| Cc1ccc(C)c(NC(=O)C2CCN(S(=O)(=O)c3c(C)noc3/C=C/c3cccs3)CC2)c1 |  | 849 nM (active) |
| Cc1ccccc1C(=O)Nc1sc2c(c1C(=O)O)CCC(C(C)(C)C)C2 (configuration not stated) | -23.7 |  |
| CC(C)(C)NC(=O)[C@@H]1C[C@@H]2CCCC[C@@H]2CN1CC(O)[C@H](Cc1ccccc1)NC(=O)[C@@H](CC(N)=O)NC(=O)c1ccc2ccccc2n1 (some centres not stated) |  | 12000 nM (active) |
| O=C(CSc1nc2ccccc2n1Cc1cccc(Cl)c1)N1CCN(c2ccc(F)cc2)CC1 |  | 3380 nM (active) |
| COc1cc(Cl)c(C)cc1NC(=O)CSc1ncc(S(=O)(=O)c2ccc(C(C)(C)C)cc2)c(=O)[nH]1 |  | 425 nM (active) |
